Screening data: PubChem BioAssay, The Scripps Research Institute Molecular Screening Center
In the library only some 2.9% were active in any assay of this set; here they are far more common.
PAFAH2 inh – PAFAH2 enzyme inhibitors, primary screen, biochemical, fluorescence polarization, human. Platelet-activating factor acetylhydrolase 2, cytoplasmic (Homo sapiens), Q99487. inhibition, % at 3.39 µM. 340,000 compounds, 0.99% hits. recombinant PAFAH2, FP-rhodamine activity probe;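 active = inhibition above the mean over all tested compounds plus 3 SD, cut at about 30% in these data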;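 also: inhibitors block probe labeling of enzyme so polarization drops; 0% = enzyme with DMSO and 100% = wells lacking PAFAH2 protein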
PME-1 primary – PME-1 inhibitors via competitive probe labeling, primary screen, biochemical, fluorescence polarization, FP-Rh probe, HTS; 320,000 compounds, 0.53% hits; Protein phosphatase methylesterase 1 (Homo sapiens), Q9Y570; inhibition, % at 5.9 µM; recombinant PME-1;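 active = inhibition above the campaign mean of all compounds plus 3 SD, cut at about 26% in these data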;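 also: competitive labeling of PME-1 active site by serine hydrolase directed probe; 0% = PME-1 with DMSO and 100% = wells lacking PME-1 enzyme; inhibitors block probe labeling so polarization falls and inhibition rises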
PAFAH1B3 inh – PAFAH1B3 enzyme inhibitors, primary screen, biochemical, fluorescence polarization, human; AID 492972, 2010; Platelet-activating factor acetylhydrolase IB subunit alpha1 (Homo sapiens), Q15102; recombinant PAFAH1B3, FP-rhodamine probe; inhibition, % at 3.39 µM; 340,000 compounds, 0.28% hits;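 active = inhibition above the screen-wide average of all tested compounds plus 3 SD, cut at about 25% in these data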;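 also: 0% = enzyme with DMSO only and 100% = wells lacking PAFAH1B3 protein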
Target sequence (Q15102 whole entry, looked up): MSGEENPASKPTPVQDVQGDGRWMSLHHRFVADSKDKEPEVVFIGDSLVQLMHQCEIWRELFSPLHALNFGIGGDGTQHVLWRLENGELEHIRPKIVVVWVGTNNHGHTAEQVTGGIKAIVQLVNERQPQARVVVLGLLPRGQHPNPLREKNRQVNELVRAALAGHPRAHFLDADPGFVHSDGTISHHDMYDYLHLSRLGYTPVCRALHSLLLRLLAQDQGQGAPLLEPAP
Fam108B inh – mouse Fam108B serine hydrolase inhibitors, primary screen, counter-screen for RBBP9 inhibitor project, biochemical, fluorescence polarization. recombinant Fam108B, FP-Rh probe fluorescence polarization. inhibition, % at 9.51 µM. 300,000 compounds, 0.33% hits. AID 1947, 2009;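 active = inhibition above the screen mean inhibition plus 3 SD, computed separately per campaign, cut at about 18% in these data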;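 also: inhibitors lower polarization as less probe binds the enzyme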
pPAFAH inh – pPAFAH enzyme inhibitors, primary screen, biochemical, fluorescence polarization, human. 330,000 compounds, 1.5% hits. inhibition, % at 3.39 µM. Platelet-activating factor acetylhydrolase (Homo sapiens), Q13093. recombinant pPAFAH, FP-rhodamine probe fluorescence polarization;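 active = inhibition above the mean inhibition across the screen plus 3 SD, cut at about 25% in these data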;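 also: inhibitors block binding of the rhodamine activity-based probe so polarization drops; 0% = enzyme with DMSO and 100% = wells lacking pPAFAH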
PAFAH1B2 inh – PAFAH1B2 enzyme inhibitors, primary screen, biochemical, fluorescence polarization, human; Platelet-activating factor acetylhydrolase IB subunit alpha2 (Homo sapiens), P68402; recombinant PAFAH1B2, FP-rhodamine activity probe; inhibition, % at 3.39 µM; 340,000 compounds, 1.2% hits;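 active = inhibition above the mean of all tested compounds plus 3 SD, cut at about 24% in these data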;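 also: 0% = enzyme with DMSO and 100% = wells lacking PAFAH1B2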
Target sequence (P68402 whole entry, looked up): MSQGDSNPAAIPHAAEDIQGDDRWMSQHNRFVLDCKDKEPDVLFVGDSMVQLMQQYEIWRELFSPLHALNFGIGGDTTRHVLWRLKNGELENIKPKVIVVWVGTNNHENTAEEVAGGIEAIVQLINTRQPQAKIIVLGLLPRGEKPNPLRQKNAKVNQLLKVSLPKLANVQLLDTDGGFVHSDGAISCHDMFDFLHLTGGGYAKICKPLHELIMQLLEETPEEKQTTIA
pPAFAH confirm – pPAFAH (PLA2G7) enzyme inhibitors, confirmation, biochemical, fluorescence polarization, human. AID 463230, 2010. 2,300 compounds, 72% hits. shares compounds with pPAFAH inh. recombinant pPAFAH, FP-Rh probe fluorescence polarization. inhibition, % at 3.39 µM;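 active = mean inhibition of the triplicate above the hit cutoff set for the earlier primary screen, cut at about 25% in these data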;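 also: 0% = enzyme with DMSO and 100% = wells lacking pPAFAH enzyme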
* hit, by the source's call; . = not tested or not shown.

SMILES | PAFAH2 inh | PME-1 primary | PAFAH1B3 inh | Fam108B inh | pPAFAH inh | PAFAH1B2 inh | pPAFAH confirm
CCOC(=O)N1CCN(c2ncnc3c2[nH]c2ccc(F)cc23)CC1 | -10 | 8 | 9 | 0 | 10 | 8 | .
CCOCC(=O)Nc1ccc2c(c1)N(S(=O)(=O)c1cccs1)CCC2 | -10 | 2 | 7 | -4 | 2 | -1 | .
O=c1cc(-c2ccccc2Cl)oc2ccc([N+](=O)[O-])c(O)c12 | 4 | 12 | 4 | 6 | 3 | 4 | .
O=C(Cn1c(=O)cnc2ccccc21)Nc1cccc(S(=O)(=O)N2CCCCC2)c1 | -2 | 0 | 1 | . | 4 | -1 | .
Cc1csc(N/N=C/c2ccc(O)c([N+](=O)[O-])c2)n1 | 26 | -1 | 26* | 17 | 40* | 12 | 11
O=C(Oc1ccc(OC(=O)N2CCCCC2)cc1)N1CCCCC1 | . | 9 | . | 1 | 0 | . | .
CCn1cc(CN2CCC(C(=O)Nc3ccc(Oc4cccnc4)cc3)CC2)cn1 | -4 | 3 | -6 | 0 | -3 | 1 | .
COC(CNC(=O)c1ccc2c3c(onc13)-c1ccccc1C2=O)OC | 0 | 6 | 11 | 5 | 7 | 5 | .
CC1CCN(S(=O)(=O)c2ccc(NC(=O)CN3CCCC3)cc2)CC1 | -1 | 1 | 4 | -2 | 8 | 15 | .
CCC(=O)N1CCN(c2ccccc2NC(=O)COc2ccc(C(C)C)cc2)CC1 | -7 | -19 | 5 | 7 | 6 | 8 | .
O=C1CC(=O)Nc2cc(S(=O)(=O)NCc3cccs3)ccc2N1 | 1 | 3 | 0 | 2 | 65* | 1 | 2
CCOc1ccc(N2CC(C(=O)Nc3ccc(F)cc3F)CC2=O)cc1 (stereo unspecified) | -10 | -1 | 4 | 2 | 37* | 1 | -5
CCOC(=O)C1Nc2ccc(Br)cc2C2C=CCC12 (stereo unspecified) | 14 | 5 | 12 | 12 | 35* | 6 | 4
CC(=O)NC(Cc1cccc(C)c1)C(=O)NC1CCN(C(=O)NCc2ccccc2)CC1 (stereo unspecified) | -8 | . | 4 | . | . | 0 | .
O=C(O)CCC(=O)N1CCN(c2nc(-c3ccccc3)c3cc(Br)ccc3n2)CC1 | -5 | -3 | 0 | -1 | 14 | 2 | .
CC(=N)c1c(O)c2ccccc2oc1=O | 2 | -11 | 3 | -1 | 63* | 5 | 1
NC(=S)NN=Cc1ccc(-c2ccc(S(=O)(=O)Nc3ncccn3)cc2)o1 | 34* | . | 31* | . | 40* | 10 | 19
C=CCn1c(SCC(=O)O)nnc1-c1cccc(Cl)c1 | -3 | 6 | -2 | 2 | 3 | 4 | .
O=C(O)c1cccc(N2C(=O)c3cc([N+](=O)[O-])cc4cc([N+](=O)[O-])cc(c34)C2=O)c1 | 20 | 8 | 34* | 15 | 45* | 10 | 21
CSc1nc(N(C)CCO)c2sc3nc(-c4ccco4)c4c(c3c2n1)CCC4 | 4 | -4 | -1 | 5 | 40* | 6 | 4
O=C(CCCN1C(=O)/C(=C/c2cccs2)SC1=S)Nc1ccccc1O | -2 | -21 | 3 | -3 | -5 | 1 | .
COc1cccc([C@@H]2CC=C(C(=O)O)[C@H](c3ccccc3)N2S(=O)(=O)c2ccc(C)cc2)c1 | 5 | -6 | -6 | 0 | 2 | 12 | .
CCCCCCOC(=O)CC1CC(C(C)=O)C1(C)C (stereo unspecified) | 3 | . | 3 | . | . | 5 | .
COc1ccc(SC[C@H](CC(C)C)N2CCN(CCc3ccccc3)CCC2=O)cc1 | -11 | 4 | 5 | 0 | 6 | 0 | .
COc1cc(C(=O)N2CCN(C(=O)c3cc(-c4ccc(Br)cc4)n[nH]3)CC2)cc(OC)c1OC | -4 | 7 | 5 | -4 | 0 | 1 | .
SMILES | PAFAH2 inh | PME-1 primary | PAFAH1B3 inh | Fam108B inh | pPAFAH inh | PAFAH1B2 inh | pPAFAH confirm
CC(Nn1cnnc1)c1cc(Cl)ccc1O (stereo unspecified) | 4 | 5 | 9 | -2 | -4 | 0 | .
CCNc1ccc(Br)cc(C(=O)/C=C/c2ccc3c(c2)OCO3)c1=O | 36* | 7 | 9 | 9 | 48* | 4 | 17
COc1cc(/C=N/NC(=O)c2ccccc2)ccc1O | 3 | -7 | -8 | 4 | -6 | 0 | .
CC(CC(=O)Nc1ccc(S(=O)(=O)Nc2ncccn2)cc1)c1ccccc1 (stereo unspecified) | 1 | 5 | 4 | -3 | 0 | 8 | .
COc1cc2c(cc1OC)C(c1ccccc1C)CC(=O)N2 (stereo unspecified) | 1 | 1 | 6 | -3 | 67* | 3 | 3
CC(=O)N1c2ccc(S(=O)(=O)N3CCCC(C(=O)NC4CCCC(C)C4C)C3)cc2CC1C (stereo unspecified) | 8 | -3 | 11 | 0 | 2 | 5 | .
O=C1/C(=C\c2cccc([N+](=O)[O-])c2O)SC(=S)N1Cc1ccccc1 | 2 | -9 | -12 | 3 | 35* | -1 | 77*
CCN(CC(=O)Nc1c(F)cccc1F)C(=O)/C=C/c1ccc2ccccc2n1 | 15 | -3 | 6 | 3 | 40* | -1 | 25*
COc1ccc(OC)c(C2C(C#N)=C(N)Oc3cc(N)ccc32)c1 (stereo unspecified) | 3 | -8 | 0 | -4 | 36* | 0 | 1
CCCCCCCCCCCCN1[C@@H](CC(=O)O)c2cc(C(F)(F)F)ccc2S1(=O)=O | 11 | 0 | 3 | -3 | 44* | 23 | 41*
Nc1cc(=O)[nH]c(SCC(=O)NC2CCCc3ccccc32)n1 (stereo unspecified) | 2 | -3 | 3 | 3 | 4 | 9 | .
O=C(N/N=C/C1CC=CCC1)c1cc2ccccc2cc1O (stereo unspecified) | 9 | 15 | 15 | 6 | 44* | 0 | 17
C/C(=N\NC(=O)c1cc2ccccc2cc1O)c1ccc(C)o1 | 4 | -9 | 4 | 8 | 41* | 10 | 5
CCN(C(=O)COC(=O)c1nccnc1N)c1cccc2ccccc12 | 8 | . | 1 | . | -1 | 1 | .
Cc1cc(NC(=O)COC(=O)CNS(=O)(=O)c2ccc(C)c(C)c2)no1 | 5 | 1 | 11 | 4 | 7 | 6 | .
O=C(NCCC(=O)N(CCc1ccccc1)Cc1ccccc1)c1ccccc1Cl | 5 | 2 | 4 | -2 | 46* | -2 | 1
CCOc1ccccc1NC(=O)c1cccc(S(=O)(=O)N(Cc2ccccc2)c2ccccc2OC)c1 | -9 | -7 | -4 | -8 | 2 | -5 | .
Cc1ccc(N2CCN(C(=O)N3CCOCC3)CC2)cc1C | -4 | -2 | -3 | -1 | 1 | 3 | .
CNC(=O)CN(c1cc(OCCOC)c(Cl)cc1Cl)S(=O)(=O)c1ccc(OC)cc1 | -8 | 0 | -2 | 0 | -2 | 7 | .
